KB-V1 cytotox = kills drug-selected multidrug resistant KB-V1 cells; 400,000 compounds, 3.4% hits; AID 1347076; Potency, µM (highest dose often 46.1 µM), most hits filed as cytotoxic; KB-V1 MDR cells viability, CellTiter-Glo, 72 h; further: nearly all actives have a fitted effect of over 60% in size
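KB-V1, DMEM (no phenol red) + 10% FBS; cpd pin-transferred, titration series; 72 h, 37 degrees C; CellTiter-Glo, luminescence. Data normalized, curve-fit.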
KB-3-1 cytotox = KB-3-1 parental cell cytotoxicity; Potency, µM (titrated, usually from 46.1 µM), actives largely listed as cytotoxic; KB-3-1 viability, CellTiter-Glo ATP luminescence, 72 h; AID 1347075; 400,000 compounds, 1.4% hits; further: nearly all actives have a fitted effect of over 60% in size
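Cells are dispensed, compounds pinned in, plates held at 37 °C for 72 h, then CellTiter-Glo is added and luminescence read after 10 minutes. Cell line: parental KB-3-1 in phenol-red-free DMEM, 10% FBS.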
ELG1 repair inh = inhibitors of ELG1-dependent DNA repair in HEK293T cells; Potency, µM (series often up to 46.1 µM), usual class: inhibitors; 330,000 compounds, 2.3% hits; HEK293T ELG1-luciferase reporter, luminescence, 16 h; DNA damage induced by 5-fluorouridine; further: nearly all actives have a fitted effect of over 55% in size
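HEK293T cells expressing luciferase-tagged ELG1 (2,000/well) received 5-Fluorouridine plus compound or DMSO for 16 hr at 37 °C. Luciferase was read by ONE-Glo luminescence after 30 min at room temperature.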
SW480 rereplic = DNA re-replication induction in SW480 cells | SW480 DNA re-replication, Hoechst DNA content imaging, 48 h | Potency, µM (highest dose often 46.1 µM), most hits filed as activators | 340,000 compounds, 1.8% hits; further: nearly all actives have a fitted effect of over 55% in size
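Readout is total intensity of Hoechst-stained nuclei, excited at 405 nm and collected at 500-530 nm. Compound treatment lasted 48 hr at 37 C in 5% CO2 before staining.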
MCF10A rerep = induces DNA re-replication in MCF 10a normal breast cells; 350,000 compounds, 2.9% hits; Potency, µM (titrated, usually from 46.1 µM), most hits filed as activators; MCF 10A DNA re-replication, Hoechst nuclear intensity, 48 h; further: nearly all actives have a fitted effect of over 50% in size
Hits are given with their value; n = inactive; u = inconclusive; x = no result given; [ ] = remark or other dose. This is a sample that favours compounds with a hit; in the whole collection about 8.1% have one here. The call rests on the fitted dose curve; in most records, active means well fitted curve in the direction sought with a large enough effect; inconclusive means small, poorly fitted or top-dose-only effect, or another doubt; inactive means no such curve, though single readings can be large; an effect the other way counts as inactive or inconclusive.

SMILES	KB-V1 cytotox	KB-3-1 cytotox	ELG1 repair inh	SW480 rereplic	MCF10A rerep
O=C(Cc1ccc(F)cc1)NC1CCS(=O)(=O)C1 (configuration not stated)	n	n	n	n	n
C[C@@H](NC(=O)[C@@H]1Cc2ccccc2CN1)C(=O)Nc1ccc2c(c1)OCO2	n	n	u	n	n
COc1cc(S(=O)(=O)Nc2ccc(C)cc2)ccc1NC(=O)c1ccncc1	u	n	u	n	n
N#Cc1c(N2CCOCC2)nsc1-c1ccccc1	u	10µM	u	n	n
COc1cccc(-c2nnc(NC(=O)c3ccc(Cl)s3)o2)c1	n	u	u	n	6.51µM
COc1ccccc1NNC(=O)c1cc(C(C)(C)C)nn1Cc1ccccc1	u	n	n	n	n
COc1ccc(C(=O)NNc2ncnc3c2cnn3-c2ccc(C)cc2C)cc1	n	n	x	x	x
CCOC(=O)N1CCN(C(=O)c2ccc(CNS(=O)(=O)c3ccc(OC)cc3)cc2)CC1	n	n	u	n	n
CC(C)Sc1nc(SCC(=O)O)c2c3c(sc2n1)COC(C)(C)C3	n	n	u	n	n
CC1=CN2C(c3cccc([N+](=O)[O-])c3)=NON(c3ccc(C)cn3)C2C=C1 (configuration not stated)	n	n	x	x	x
COc1cc2c3nnc(-c4ccccc4)c-3cn(Cc3ccc(F)cc3)c2cc1OC	n	n	n	18µM	u
COc1ccc(CNc2cc(C)ccc2C)c(OC)c1OC	15µM	n	n	n	n
O=C(COc1ccc(S(=O)(=O)N2CCOCC2)cc1)NCCc1ccc(Cl)cc1	n	n	x	x	x
O=C1N/C(=C/c2ccc(Br)cc2)C(O)=C1C=NCc1ccccc1	u	4.6µM	u	u	u
CCn1c(=O)c(NC(=O)c2ccccc2)c2n(c1=S)CCCCC2	n	n	n	n	n
CCCc1nc2c3ccccc3ccn2c1CC1CCCCC1	n	n	x	x	x
O=C1OC(/C(=C\Nc2cc(Cl)ccc2O)[N+](=O)[O-])c2ccccc21 (configuration not stated)	n	n	u	u	15µM
COc1cc(-c2nnc(NC(=O)c3ccc(S(=O)(=O)N4CCOCC4)cc3)o2)cc(OC)c1OC	x	x	n	x	x
Oc1c(C(c2ccccc2Cl)N2CCCC2)ccc2cccnc12 (configuration not stated)	n	13µM	u	n	u
Cc1ccc(C(=O)C[n+]2ccc(Cc3ccccc3)cc2)cc1	n	4.6µM	7.3µM	n	n
CCOc1ccc(C(=O)N/N=C(\c2ccccc2)c2ccccn2)cc1	n	u	u	8.2µM	n
Cc1ccc(C)c(NC(=O)CCN2C(=O)[C@@H]3Cc4ccccc4CN3C2=O)c1	n	n	u	n	n
CC(C(=O)N=Nc1c(O)[nH]c2ccccc12)n1cnc2ccccc2c1=O (configuration not stated)	18µM	n	n	u	u
O=S(=O)(c1ccc(F)cc1)c1nc(-c2ccccc2F)oc1N1CCCCC1	3.66µM	n	n	n	n
CCc1cccc(NC(=O)CCS(=O)(=O)c2cc3c4c(c2)CCN4C(=O)CC3)c1	n	n	x	x	x
SMILES	KB-V1 cytotox	KB-3-1 cytotox	ELG1 repair inh	SW480 rereplic	MCF10A rerep
CCSc1nnc(NC(=O)c2csc3c2CCCC3)s1	n	n	n	15µM	u
CCOC(=O)c1cnc2c(C)cc(C)cc2c1NCCc1ccc(OC)c(OC)c1	n	n	x	x	x
CCOC(=O)CNC(=O)C12CC3CC(CC(C3)C1)C2	n	n	n	n	n
N#C/C(=C/c1ccccc1)C(=O)NCc1ccccc1	n	n	n	n	u
COc1ccc(N/N=C(/C(C)=O)N2CCCc3ccccc32)cc1	n	20.6µM	n	n	n
O=C(NCc1ccncc1)C(=O)NCC(c1ccco1)N1CCN(c2ccccc2)CC1 (configuration not stated)	u	n	20.6µM	n	n
O=C(/C=C/c1ccc(F)cc1)Nc1cccc(S(=O)(=O)N2CCOCC2)c1	x	x	u	n	u
COc1ccc(Nc2c3c(nc4c(-c5ccccc5)c(C)nn24)CCC3)cc1	n	n	15µM	n	n
C=CCn1c(SCC(=O)N2CCN(c3ccccc3)CC2)nnc1-c1ccco1	13µM	n	u	n	n
COc1cc(C(=O)NCCCN(C)C)ccc1OCC(=O)Nc1cccc(C(F)(F)F)c1	n	n	n	u	u
COc1ccc(C(=O)CC(=O)C(=O)Nc2ccccc2)cc1	n	n	u	u	n
Cc1ccc(S(=O)(=O)NCc2ccc(C(=O)N3CCN(c4ccccn4)CC3)cc2)cc1	n	n	u	n	n
O=C(CCC1CCCN(C(=O)C2=CCCC2)C1)N1CCN(c2ccccn2)CC1 (configuration not stated)	n	n	n	n	n
CCCN(CC(=O)Nc1ccc(Cl)cc1Cl)C(=O)/C=C/c1cc(OC)ccc1OC	u	n	u	x	n
CC(C)C(=O)Nc1ccc2nn(-c3ccc(F)cc3)nc2c1	n	n	u	n	u
O=C1NC(=Nc2ccc(O)cc2)S/C1=C\C=C\c1ccco1	2.3µM	3.3µM	u	u	u
Clc1ccc(C(c2ccccc2)c2c[nH]c3ccccc23)s1 (configuration not stated)	n	u	x	x	x
N#Cc1cc2c(nc1SCC(=O)Nc1sc3c(c1C#N)CCC3)CCC2	n	n	u	n[9.22 µM]	u
COC(=O)c1c(N)n(-c2ccc(NC(C)=O)cc2)c2nc3ccccc3nc12	n	n	u	n	n
COc1ccc(CCNc2oc(Cc3cccc4ccccc34)nc2C#N)cc1OC	18µM	u	16µM	n	n
COc1ccc(Cl)cc1NC(=O)CN(C)CC(=O)Nc1c(C)n(C)n(-c2ccccc2)c1=O	n	n	18µM	u	n
Cn1ncc(N=Cc2c(O)ccc3ccccc23)c1C(=O)N1CCOCC1	n	n	x	n[9.22 µM]	n
O=C(CSc1nc2cc([N+](=O)[O-])ccc2n1-c1ccc(F)cc1)NC1CCS(=O)(=O)C1 (configuration not stated)	23.1µM	n	n	n	n
O=C(NCc1ccco1)c1cc2nc(C3CC3)cc(C(F)(F)F)n2n1	u	n	n	n	n
CCn1c(-c2cc3c(C(F)(F)F)nn(C)c3s2)n[nH]c1=S	10µM	u	n	n	n
SMILES	KB-V1 cytotox	KB-3-1 cytotox	ELG1 repair inh	SW480 rereplic	MCF10A rerep
Cc1ccc(OCC(=O)Nc2cc(S(=O)(=O)N3CCOCC3)ccc2N2CCCC2)cc1	n	n	u	u	n
CCn1c(SCCC(=O)Nc2ccccc2)nnc1-c1ccc(OC)cc1	u	n	n	n	n
COc1ccc(Cn2c(C)nc3c(c2=O)c2nc4ccccc4nc2n3Cc2ccco2)cc1	u	u	x	21µM	18µM
CCc1ccc(/C=C2/Sc3ccccc3N(CC(=O)NCC3CCCO3)C2=O)cc1 (configuration not stated)	n	n	13µM	u	u
O=C(c1ccc2c(c1)N(Cc1c(F)cccc1Cl)C(=O)c1ccccc1S2)N1CCCC1	n	n	x	x	x
COc1ccc(C2/C=C\CC(OCc3ccccc3)CC(=O)N2Cc2cccc(F)c2)cc1 (configuration not stated)	n	n	21µM	u	u

Source: PubChem
